Source: PubChem BioAssay AID1159580 (chemical genetic matrix, 2015)
Values joined by “and” are separate entries in the source; they are usually repeats but may differ in a detail not shown here. Equal values may be shown once. The whole screen tested about 5,500 compounds, of which about 2,000 (36%) were called active. Another 18% or so got no clear call; they are omitted. Rule as the data show it: active = normalized growth mostly below about 0.91 (no sharp cut-off); inconclusive = no clear call, values can overlap the other calls; inactive = mostly above about 0.92. Some of the results follow.

Assay: chemical genetic growth profiling, strain panel (AID 1159580);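 also: tested at 20 µM; growth read once vehicle control cultures reached saturation at 30 °C; 1 = growth at the plate median or of vehicle wells; lower values mean less growth of the strain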
Conditions: growth OD
[1] = S. cerevisiae deletion strains, locus YAL013W, strain DEP1, stronger effect = lower value
[2] = S. cerevisiae deletion strains, locus YBR229C, strain ROT2, stronger effect = lower value
[3] = S. cerevisiae deletion strains, locus YDL101C, strain DUN1, stronger effect = lower value
[4] = S. cerevisiae deletion strains, locus YDR150W, strain NUM1, stronger effect = lower value
[5] = S. cerevisiae deletion strains, locus YEL061C, strain CIN8, stronger effect = lower value
[6] = S. cerevisiae deletion strains, locus YGR078C, strain PAC10, stronger effect = lower value
[7] = S. cerevisiae deletion strains, locus YHR030C, strain SLT2, stronger effect = lower value
[8] = S. cerevisiae deletion strains, locus YJR043C, strain POL32, stronger effect = lower value
[9] = S. cerevisiae deletion strains, locus YJR075W, strain HOC1, stronger effect = lower value
[10] = S. cerevisiae deletion strains, locus YLR039C, strain RIC1, stronger effect = lower value
[11] = S. cerevisiae deletion strains, locus YLR262C, strain YPT6, stronger effect = lower value
[12] = S. cerevisiae deletion strains, locus YMR263W, strain SAP30, stronger effect = lower value
[13] = S. cerevisiae deletion strains, locus YNL153C, strain GIM3, stronger effect = lower value
[14] = S. cerevisiae deletion strains, locus YNL322C, strain KRE1, stronger effect = lower value
[15] = S. cerevisiae deletion strains, locus YPL055C, strain LGE1, stronger effect = lower value
[16] = S. cerevisiae deletion strains, locus YPL241C, strain CIN2, stronger effect = lower value
[17] = S. cerevisiae strains, strain wild type, stronger effect = lower value

Measured: normalized growth

O/N=C(/CNC(c1ccccc1)(c1ccccc1)c1ccccc1)c1ccccc1
inactive: [1] 0.969 | [2] 0.977 | [3] 0.963 | [4] 0.9 | [5] 0.949 | [6] 0.987 | S. cerevisiae deletion strains, locus YHR087W, strain rtc3, stronger effect = lower value 1.01 | S. cerevisiae deletion strains, locus YJL187C, strain SWE1, stronger effect = lower value 0.97 | [8] 0.988 | [9] 1.02 | [10] 1.01 | S. cerevisiae deletion strains, locus YLR058C, strain SHM2 (second series), stronger effect = lower value 0.975 | S. cerevisiae deletion strains, locus YLR085C, strain ARP6, stronger effect = lower value 0.819 | [11] 1.02 | S. cerevisiae deletion strains, locus YML094W, strain GIM5, stronger effect = lower value 0.969 | S. cerevisiae deletion strains, locus YMR219W, strain ESC1, stronger effect = lower value 0.968 | [12] 0.999 | [13] 1.03 | S. cerevisiae deletion strains, locus YNL298W, strain CLA4 (second series), stronger effect = lower value 1 | [14] 0.985 | S. cerevisiae deletion strains, locus YNR030W, strain Alg12, stronger effect = lower value 0.976 | [15] 0.998 | [16] 0.964 | S. cerevisiae deletion strains, locus YPR135W, strain CTF4, stronger effect = lower value 0.758 | [17] 0.969
active: [7] 0.594

NCCCCNCCCN
inactive: [1] 1.01 and 0.954 | S. cerevisiae deletion strains, locus YAL040C, strain CLN3, stronger effect = lower value 0.977 | S. cerevisiae deletion strains, locus YBR021W, strain FUR4, stronger effect = lower value 1.11 | [2] 0.997 | S. cerevisiae deletion strains, locus YCL029C, strain bik1, stronger effect = lower value 0.95 | S. cerevisiae deletion strains, locus YCL061C, strain MRC1 (second series), stronger effect = lower value 0.982 | S. cerevisiae deletion strains, locus YDL035C, strain GPR1, stronger effect = lower value 1.02 | S. cerevisiae deletion strains, locus YDL074C, strain BRE1, stronger effect = lower value 0.98 | [3] 0.981 | S. cerevisiae deletion strains, locus YDL134C, strain PPH21, stronger effect = lower value 1.01 | S. cerevisiae deletion strains, locus YDL185W, strain tfp1, stronger effect = lower value 0.946 | S. cerevisiae deletion strains, locus YDL192W, strain arf1, stronger effect = lower value 0.983 | S. cerevisiae deletion strains, locus YDR101C, strain arx1, stronger effect = lower value 0.988 | [4] 0.978 and 1 | S. cerevisiae deletion strains, locus YDR162C, strain NBP2, stronger effect = lower value 0.998 | S. cerevisiae deletion strains, locus YDR318W, strain mcm21, stronger effect = lower value 0.987 | S. cerevisiae deletion strains, locus YDR363W, strain ESC2, stronger effect = lower value 0.971 | S. cerevisiae deletion strains, locus YDR388W, stronger effect = lower value 0.996 | S. cerevisiae deletion strains, locus YDR502C, strain sam2, stronger effect = lower value 1.01 | [5] 0.995 | S. cerevisiae deletion strains, locus YER002W, strain NOP16, stronger effect = lower value 0.991 | S. cerevisiae deletion strains, locus YER110C, stronger effect = lower value 0.979 | S. cerevisiae deletion strains, locus YER155C, strain BEM2, stronger effect = lower value 1.01 | S. cerevisiae deletion strains, locus YER167W, strain BCK2, stronger effect = lower value 1 | S. cerevisiae deletion strains, locus YGL078C, strain dbp3, stronger effect = lower value 0.981 | S. cerevisiae deletion strains, locus YGL086W, strain mad1, stronger effect = lower value 0.996 | S. cerevisiae deletion strains, locus YGL248W, strain PDE1, stronger effect = lower value 1 | [6] 0.972 | S. cerevisiae deletion strains, locus YGR135W, strain pre9, stronger effect = lower value 0.999 | S. cerevisiae deletion strains, locus YGR229C, strain SMI1, stronger effect = lower value 0.991 | S. cerevisiae deletion strains, locus YGR252W, strain gcn5, stronger effect = lower value 1.13 | [7] 0.985 and 0.976 | S. cerevisiae deletion strains, locus YHR079C, strain IRE1 (second series), stronger effect = lower value 0.981 | S. cerevisiae deletion strains, locus YHR079C, strain IRE1, stronger effect = lower value 0.985 | S. cerevisiae deletion strains, locus YHR094C, strain hxt1, stronger effect = lower value 0.972 | S. cerevisiae deletion strains, locus YHR129C, strain ARP1, stronger effect = lower value 0.989 | S. cerevisiae deletion strains, locus YHR200W, strain rpn10, stronger effect = lower value 0.992 | S. cerevisiae deletion strains, locus YIL066C, strain RNR3, stronger effect = lower value 0.99 | S. cerevisiae deletion strains, locus YIL073C, strain SPO22, stronger effect = lower value 0.722 | S. cerevisiae deletion strains, locus YIR030C, strain dcg1, stronger effect = lower value 0.99 | S. cerevisiae deletion strains, locus YJL095W, strain BCK1, stronger effect = lower value 0.977 and 1.02 | S. cerevisiae deletion strains, locus YJL134W, strain LCB3, stronger effect = lower value 0.995 | S. cerevisiae deletion strains, locus YJL168C, strain set2, stronger effect = lower value 0.991 | S. cerevisiae deletion strains, locus YJL187C, strain SWE1 (second series), stronger effect = lower value 0.964 | [8] 1 | S. cerevisiae deletion strains, locus YJR066W, strain TOR1, stronger effect = lower value 0.931 | [9] 0.995 and 1 | S. cerevisiae deletion strains, locus YKL009W, strain mrt4, stronger effect = lower value 0.991 | S. cerevisiae deletion strains, locus YKL068W, stronger effect = lower value 0.977 | S. cerevisiae deletion strains, locus YKL085W, strain MDH1 (second series), stronger effect = lower value 0.985 | S. cerevisiae deletion strains, locus YKL085W, strain MDH1, stronger effect = lower value 0.985 | S. cerevisiae deletion strains, locus YKL190W, strain CNB1, stronger effect = lower value 0.988 | S. cerevisiae deletion strains, locus YKR001C, strain vps1, stronger effect = lower value 0.971 | [10] 0.973 | S. cerevisiae deletion strains, locus YLR058C, strain SHM2, stronger effect = lower value 0.985 | S. cerevisiae deletion strains, locus YLR102C, strain apc9, stronger effect = lower value 0.991 | S. cerevisiae deletion strains, locus YLR113W, strain HOG1, stronger effect = lower value 1.05 | [11] 0.96 | S. cerevisiae deletion strains, locus YLR268W, strain sec22, stronger effect = lower value 0.928 | S. cerevisiae deletion strains, locus YLR330W, strain CHS5, stronger effect = lower value 0.991 | S. cerevisiae deletion strains, locus YLR342W, strain FKS1 (second series), stronger effect = lower value 1.04 | S. cerevisiae deletion strains, locus YLR371W, strain rom2, stronger effect = lower value 0.979 | S. cerevisiae deletion strains, locus YLR418C, strain cdc73, stronger effect = lower value 1.01 | S. cerevisiae deletion strains, locus YML016C, strain PPZ1, stronger effect = lower value 0.988 | S. cerevisiae deletion strains, locus YML124C, strain tub3, stronger effect = lower value 0.986 | S. cerevisiae deletion strains, locus YMR078C, strain ctf18, stronger effect = lower value 0.999 | S. cerevisiae deletion strains, locus YMR223W, strain ubp8, stronger effect = lower value 1.03 | [12] 0.978 and 0.977 | S. cerevisiae deletion strains, locus YMR307W, strain GAS1, stronger effect = lower value 1.12 and 0.988 | S. cerevisiae deletion strains, locus YNL067W, strain RPL9B, stronger effect = lower value 0.972 | S. cerevisiae deletion strains, locus YNL128W, strain TEP1, stronger effect = lower value 1.01 | [13] 0.971 and 1.03 | S. cerevisiae deletion strains, locus YNL175C, strain NOP13, stronger effect = lower value 1 | S. cerevisiae deletion strains, locus YNL183C, strain NPR1, stronger effect = lower value 0.959 | S. cerevisiae deletion strains, locus YNL197C, strain WHI3, stronger effect = lower value 0.988 | S. cerevisiae deletion strains, locus YNL224C, strain SQS1, stronger effect = lower value 0.98 | S. cerevisiae deletion strains, locus YNL233W, strain BNI4, stronger effect = lower value 0.98 | S. cerevisiae deletion strains, locus YNL250W, strain rad50, stronger effect = lower value 0.962 | S. cerevisiae deletion strains, locus YNL271C, strain bni1, stronger effect = lower value 0.977 | S. cerevisiae deletion strains, locus YNL298W, strain CLA4, stronger effect = lower value 0.981 | S. cerevisiae deletion strains, locus YNL307C, strain MCK1, stronger effect = lower value 0.975 | [14] 0.988 and 0.982 | S. cerevisiae deletion strains, locus YNR052C, strain pop2, stronger effect = lower value 0.995 | S. cerevisiae deletion strains, locus YOL006C, strain TOP1, stronger effect = lower value 0.776 | S. cerevisiae deletion strains, locus YOL012C, strain htz1 0.74 | S. cerevisiae deletion strains, locus YOL147C, strain pex11, stronger effect = lower value 0.982 | S. cerevisiae deletion strains, locus YOR061W, strain CKA2, stronger effect = lower value 0.996 | S. cerevisiae deletion strains, locus YOR069W, strain VPS5, stronger effect = lower value 0.996 | S. cerevisiae deletion strains, locus YOR083W, strain WHI5 (second series), stronger effect = lower value 0.915 | S. cerevisiae deletion strains, locus YOR136W, strain idh2, stronger effect = lower value 0.996 | S. cerevisiae deletion strains, locus YOR144C, strain elg1, stronger effect = lower value 0.996 | S. cerevisiae deletion strains, locus YOR184W, strain ser1, stronger effect = lower value 0.953 | S. cerevisiae deletion strains, locus YOR231W, strain MKK1, stronger effect = lower value 0.989 | S. cerevisiae deletion strains, locus YOR316C, strain cot1, stronger effect = lower value 0.979 | [15] 1.03 | [16] 0.997 | S. cerevisiae deletion strains, locus YPL256C, strain CLN2, stronger effect = lower value 0.974 | S. cerevisiae deletion strains, locus YPR119W, strain clb2, stronger effect = lower value 0.979 | S. cerevisiae deletion strains, locus YPR141C, strain kar3, stronger effect = lower value 0.991 | S. cerevisiae deletion strains, locus YPR163C, strain tif3, stronger effect = lower value 0.984 | S. cerevisiae deletion strains, locus YPR167C, strain met16, stronger effect = lower value 0.982 | S. cerevisiae deletion strains, strain wtn01, stronger effect = lower value 0.993 | [17] 1.01
